Laboratory results published in PubChem BioAssay AID540308 (The Scripps Research Institute Molecular Screening Center, 2011).
Among all 360,000 compounds or so, about 3,500 (0.97%) were called active. The sample holds actives, similar compounds and a random draw of the others, so the mix is not that of the screen.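 Rule for the calls: active = activation above a per-plate cutoff, the mean activation of sample wells on that plate plus 3 SD (cut at about 8% in these data); inactive = the rest.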

molecular target: Melanocortin receptor 4 (Homo sapiens) (UniProt P32245); test: MC4R agonists recruiting beta-arrestin, primary screen, cell-based, luminescence, agonist arm of biased-ligand search (AID 540308); conditions: U2OS MC4R beta-arrestin complementation, at 8.9 µM, active compounds read high, percent of melanotan II response, DMSO zero
Sequence (P32245 whole entry, looked up): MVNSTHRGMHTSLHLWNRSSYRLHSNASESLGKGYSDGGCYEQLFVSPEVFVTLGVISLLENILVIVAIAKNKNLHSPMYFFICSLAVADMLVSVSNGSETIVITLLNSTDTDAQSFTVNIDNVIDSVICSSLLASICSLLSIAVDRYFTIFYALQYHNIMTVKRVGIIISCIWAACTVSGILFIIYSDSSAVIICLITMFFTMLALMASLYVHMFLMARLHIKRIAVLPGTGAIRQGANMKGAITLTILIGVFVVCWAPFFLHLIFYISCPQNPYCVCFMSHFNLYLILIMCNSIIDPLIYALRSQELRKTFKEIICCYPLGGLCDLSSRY

Row | Structure (SMILES) | activation
1 | CC(=O)Nc1cc(-c2ccc(N3CCN(C)CC3)cc2)cn2c(-c3ccc(F)cc3)cnc12 | 0.23% (inactive)
2 | CCOC(=O)C1(C)CCCN(C(=O)c2ccc(F)c(Cl)c2)C1 (stereo unspecified) | -0.39% (inactive)
3 | CCCOc1ccc(/C=N/NC(=O)C2CC2)c(OCCC)c1 | 0.66% (inactive)
4 | COc1ccccc1CNC(=O)c1cc(-c2cc(F)ccc2OC)n[nH]1 | 1.31% (inactive)
5 | Cc1ccc(CC2(C)C(=O)Nc3ccc(OC(F)(F)F)cc32)cc1 (stereo unspecified) | 6.29% (inactive)
6 | COc1cccc(-n2c(SCC(=O)NC3CCCCC3)nc3n[nH]c(C)c3c2=N)c1 | -1.4% (inactive)
7 | CCOC(=O)c1cc(=O)c2ccc(OCc3ccccc3)cc2o1 | -0.49% (inactive)
8 | CSc1ccc(/C=N/NC(=O)c2cccc(Cl)c2)cc1 | 1.13% (inactive)
9 | COc1ccc(S(=O)(=O)N2CCOC2CNC(=O)C(=O)NCc2ccncc2)cc1C (stereo unspecified) | 0.29% (inactive)
10 | CC(C)c1cccc(-c2csc(C(O)c3ccccc3)n2)c1 (stereo unspecified) | 5.31% (inactive)
11 | COc1ccc(C(NC(=O)C2CCN(CCCc3ccccc3)CC2)c2cccs2)cc1 (stereo unspecified) | 0.65% (inactive)
12 | CC1(C(=O)NS(=O)(=O)c2ccccc2)CCN1C(=O)C1CCCCC1 (stereo unspecified) | -1.69% (inactive)
13 | O=C(CSc1nc2cccc(F)c2c(=O)n1-c1ccccc1)Nc1ccc2c(c1)CCC2 | 1.04% (inactive)
14 | COc1ccc(-c2[nH]ncc2/C=N/NC(=O)c2cc(Br)ccc2O)c(OC)c1 | 0.86% (inactive)
15 | Cc1ccc(/C=C(\C#N)C(=O)Nc2cccc3ncccc23)o1 | 0.31% (inactive)
16 | CN(CC(=O)Nc1ccc(Cl)cc1)C(=O)c1ccc(COc2ccccc2)cc1 | 23.3% (active)
17 | CC(=O)N1CCN(C(=O)c2cc(-c3ccc(C)o3)nc3ccccc23)CC1 | -2.54% (inactive)
18 | NC(=O)Nc1ccc(C(=O)OCC(=O)NC2CCCc3ccccc32)cc1 (stereo unspecified) | -2.32% (inactive)
19 | O=C(N[C@@H](Cc1ccccc1)C(=O)OCc1ccccc1)c1nc[nH]c1C(=O)NC1CCNCC1 | -0.82% (inactive)
20 | COc1ccc(-n2cc(-c3ccccc3)c3c(=S)nc[nH]c32)cc1 | 2.91% (inactive)
21 | O=C(NCCNc1ccc([N+](=O)[O-])cc1Cl)c1ccccc1F | -1.37% (inactive)
22 | COc1ccc(-c2cc(NC=O)c3ncc(-c4cc(OC)c(OC)c(OC)c4)n3c2)c(OC)c1 | 7.55% (inactive)

Row | Structure (SMILES) | activation
23 | O=C(NC(c1ccc(-c2ccccc2)cc1)c1cnccn1)C1CCN(CCOc2ccc(Cl)cc2Cl)CC1 (stereo unspecified) | 18% (active)
24 | OC[C@@H]1CN(Cc2ccncc2)C[C@H](n2cnc3c(N4CCN(c5ccccc5)CC4)ncnc32)O1 | 0.16% (inactive)
25 | CC(=O)Nc1ccc(-c2ccnc3c2CC(C(=O)NC(C)C)O3)cc1 (stereo unspecified) | -1.59% (inactive)
26 | Cc1ccccc1S(=O)(=O)NC(=O)C1(C)CCN1C(=O)C1(c2ccccc2)CCCC1 (stereo unspecified) | -0.26% (inactive)
27 | Cc1ccc(Cc2cnc(N)s2)o1 | 0.06% (inactive)
28 | COc1cccc2cc(-c3cc(=O)oc4cc(C)c(O)cc34)oc12 | 1.6% (inactive)
29 | CCCCNc1nc2c(c(=O)n(C)c(=O)n2C)n1Cc1cccc(OC)c1 | -2.77% (inactive)
30 | O=C(OCc1cn(-c2ccc(Cl)c(Cl)c2)nn1)c1ccccc1Cl | 16.5% (active)
31 | CCN(CC(=O)Nc1ccccc1C(=O)NC1CC1)Cc1cccs1 | -0.58% (inactive)
32 | Cc1cc2c(=O)n(C)c(SCC(=O)c3cc4ccccc4o3)nc2s1 | -0.92% (inactive)
33 | Cc1cc(Br)ccc1NC(=O)CCCOc1cc(=O)n(C)c2ccccc12 | -1.42% (inactive)
34 | COc1ccc(NC(=O)CCCC2CCCCC2)c(OC)c1 | -1.23% (inactive)
35 | COc1ccc(C(=O)n2nc(-c3ccc(C)cc3)nc2N)cc1OC | 15.4% (active)
36 | COc1ccc(Cc2nnc(NC(=O)c3ccc(OC)cc3OC)s2)cc1 | 16.6% (active)
37 | CC1(C(=O)NCc2ccc3c(c2)OCO3)CCN1C(=O)Cc1cccc2ccccc12 (stereo unspecified) | -2.21% (inactive)
38 | Fc1ccc(-c2csc(-c3ccc(C4SCCS4)cc3)n2)cc1F | 1.21% (inactive)
39 | Cc1ccc(-c2nn(-c3ccccc3)cc2/C=C2\SC(=S)N(CCCCCC(=O)O)C2=O)o1 | 8.64% (active)
40 | COc1ccc(S(=O)(=O)NC(=O)C2(C)CCN2C(=O)c2ccccc2CCc2ccccc2)cc1 (stereo unspecified) | -2.22% (inactive)
41 | CCNC(=O)C1CCCN(C(=O)c2cc(F)ccc2C)CC1 (stereo unspecified) | 1.6% (inactive)
42 | Cc1ccc(-n2nc3cc(C)c(NC(=O)c4cccnc4)cc3n2)cc1 | 2.16% (inactive)
43 | CCc1nc2c(OCCOc3ccccc3)cccn2c1N(C=O)Cc1ccc(OC)cc1 | -1.25% (inactive)
44 | COc1ccc(Nc2ncnc3ccc(Br)cc23)c(OC)c1 | 0.1% (inactive)

Row | Structure (SMILES) | activation
45 | CC(OC(=O)c1cccc(S(=O)(=O)N2CCOCC2)c1)C(=O)NCC1CCCCC1 (stereo unspecified) | 0.27% (inactive)
46 | CCN1CCC(O)(/C=C/c2ccc(C)cc2)C(C(=O)/C=C/c2ccc(C)cc2)C1 (stereo unspecified) | -1.73% (inactive)
47 | Nc1nc(CSc2nnnn2-c2ccccc2)nc(Nc2ccccc2)n1 | 3.67% (inactive)
48 | O=C(NC1CC1)c1cccc(Br)c1 | -2.46% (inactive)
49 | Oc1ccccc1N1CCN(c2ncnc3sc(-c4ccccc4)cc23)CC1 | 14.4% (active)
50 | CCCNC(=O)C1(C)CCN(Cc2ccc(Cl)c(Cl)c2)C1 (stereo unspecified) | -2.21% (inactive)
51 | O=C(Nc1ccc2oc(-c3ccccc3F)nc2c1)c1ccco1 | -1.85% (inactive)
52 | COc1ccc(Cl)cc1C(=O)Nc1ccc(N(C)C(C)=O)cc1 | 0.11% (inactive)
53 | CC(=O)Nc1ccc(NC(=O)c2sc3nc4c(c(-c5ccc(C)cc5)c3c2N)CCC4)cc1 | 11.7% (active)
54 | Cn1c(NCc2cccnc2)nc2cc(-c3ccc(F)cc3)sc2c1=O | 1.42% (inactive)
55 | CCCCN1CC(C)(C)[C@H](CC(=O)Nc2ccc(Br)cc2)C1=O | 14.2% (active)
56 | O=C(CCc1ccccc1)Nc1ccnn1C1CCN(Cc2ccc(OCCO)cc2)CC1 | 1.84% (inactive)
57 | O=C(Nc1ccc(Cl)cc1)c1csc([C@@H]2O[C@H](CO)[C@H](O)[C@H](O)[C@H]2O)n1 | -0.59% (inactive)
58 | COC(=O)c1ccc(CN2C(=O)C(Cc3ccccc3)ON=C2c2ncccc2C)o1 (stereo unspecified) | 0.08% (inactive)
59 | COc1ccc(NC(=O)CN(C)C(=O)c2cc(-c3ccc(C)o3)nc3ccccc23)cc1 | -0.83% (inactive)
60 | CCc1nc2c(OCCOc3ccccc3)cccn2c1N(C)C(=O)c1ccc(OC)cc1 | -0.76% (inactive)
61 | CC(C)NC(=O)CCCn1c(=S)[nH]c2cc3c(cc2c1=O)OCO3 | -1.77% (inactive)
62 | O=C(NCc1ccc(F)cc1)c1cc(C2CCCCN2C(=O)C2CCCCC2)on1 (stereo unspecified) | -0.53% (inactive)
63 | CC1(C(=O)Nc2cccc3c2CCCC3)CCN1C(=O)CCc1ccc(Cl)cc1Cl (stereo unspecified) | 1.71% (inactive)
64 | COc1cc(NC(=O)c2ccc(-c3csc(C)n3)cc2)c(OC)cc1Cl | 9.13% (active)
65 | CCN1C[C@@H]2[C@@H]3C(=O)N(Cc4ccccc4)C(=O)[C@@H]3[C@](Cc3ccccc3)(C(=O)OC)N2C1=NC1CCCCC1 | 13.2% (active)
66 | CC(=O)c1cccc(-c2cnc3c(NC=O)cc(-c4ccc(N(C)C)cc4)cn23)c1 | 10% (active)
